Among all 310,000 compounds or so, about 14,000 (4.5%) showed an effect of 50% or more. Effects have a minus sign here. The list comes from a sample in which strong results are over-represented; it also holds similar structures and randomly drawn compounds.

We go through 58 compounds from paper PMC4336329 (PLoS ONE, 2015).
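Also: peak tail current of the secondary pulse compared with the same well before compound.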

This test deals with human ether-à-go-go-related gene (hERG) potassium channel (human, UniProt Q12809). The test can be described thus: primary screen, population patch clamp on CHO cells stably expressing hERG; higher = less effect of the substance.
human ether-à-go-go-related gene (hERG) potassium channel, sequence (Q12809 whole entry, looked up): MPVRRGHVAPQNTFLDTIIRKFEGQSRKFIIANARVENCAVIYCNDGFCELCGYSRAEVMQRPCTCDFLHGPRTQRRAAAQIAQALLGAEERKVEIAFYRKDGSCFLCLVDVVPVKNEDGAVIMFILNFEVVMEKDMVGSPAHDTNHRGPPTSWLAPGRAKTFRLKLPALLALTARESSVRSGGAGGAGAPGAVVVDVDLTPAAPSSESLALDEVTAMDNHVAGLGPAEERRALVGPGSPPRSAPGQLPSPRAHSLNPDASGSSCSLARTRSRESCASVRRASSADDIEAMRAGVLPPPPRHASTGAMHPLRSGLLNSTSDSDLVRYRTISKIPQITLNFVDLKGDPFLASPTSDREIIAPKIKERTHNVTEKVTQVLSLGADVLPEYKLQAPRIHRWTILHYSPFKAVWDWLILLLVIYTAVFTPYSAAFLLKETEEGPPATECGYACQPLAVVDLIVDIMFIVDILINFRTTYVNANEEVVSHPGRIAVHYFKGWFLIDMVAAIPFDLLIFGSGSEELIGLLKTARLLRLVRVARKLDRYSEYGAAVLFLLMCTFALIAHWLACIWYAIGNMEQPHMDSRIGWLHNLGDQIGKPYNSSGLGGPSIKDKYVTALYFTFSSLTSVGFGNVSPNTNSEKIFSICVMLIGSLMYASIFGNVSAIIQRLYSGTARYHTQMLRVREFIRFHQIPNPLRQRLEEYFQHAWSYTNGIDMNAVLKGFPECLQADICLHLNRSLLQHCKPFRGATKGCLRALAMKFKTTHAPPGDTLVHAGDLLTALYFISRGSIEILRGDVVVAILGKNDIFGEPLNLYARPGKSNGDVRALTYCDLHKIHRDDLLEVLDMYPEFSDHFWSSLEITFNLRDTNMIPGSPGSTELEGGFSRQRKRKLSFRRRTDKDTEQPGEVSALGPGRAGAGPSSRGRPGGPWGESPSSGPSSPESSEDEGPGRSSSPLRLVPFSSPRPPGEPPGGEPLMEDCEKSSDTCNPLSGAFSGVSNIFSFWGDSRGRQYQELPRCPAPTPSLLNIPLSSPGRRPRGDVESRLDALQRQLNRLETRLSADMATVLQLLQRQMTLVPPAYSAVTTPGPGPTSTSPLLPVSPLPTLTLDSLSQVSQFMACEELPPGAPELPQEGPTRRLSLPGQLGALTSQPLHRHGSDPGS
For the compound `CCN(c1ccccc1)S(=O)(=O)c1ccc(N2CCN(c3ccccc3O)CC2)nc1`, the “hERG current change (%, negative = inhibition) at 10uM” value is -0.538%. In the case of `O=C(NC1CCS(=O)(=O)C1)c1cc(-c2ccccc2)nc2ccccc12` (stereo not shown) it was 13.6%; in that of `CCOc1ccc(/C=N/NC(=O)C2(O)c3ccccc3-c3ccccc32)cc1`, 4.13%; in that of `NC(=O)C1CCN(Cc2nc3cc(Cl)ccc3c(=O)[nH]2)CC1`, 5.22%. With `CCN(CCn1cccn1)C(=O)c1cc(COc2c(F)cccc2F)on1`, the “hERG current change (%, negative = inhibition) at 10uM” value was found to be 0.76%. As to `Clc1cccc(CSc2ccc(-c3cccnc3)nn2)c1`, the “hERG current change (%, negative = inhibition) at 10uM” value is -67.3%.

Consider `Cc1nn(CC(=O)NCc2ccc(C(=O)O)cc2)c(C)c1[N+](=O)[O-]`, for which the “hERG current change (%, negative = inhibition) at 10uM” value came out at 21.5%. As for `O=C(CN1CCN(CCN2C(=O)c3cccc4cccc(c34)C2=O)CC1)c1ccc(F)cc1`, the figure is -42.4%; as for `CN1CCN(C2=C(Cl)C(=O)N(c3ccc(Cl)c(Cl)c3)C2=O)CC1`, 14.1%. On to `Cc1ccc2nc(SCC(=O)N/N=C/c3ccco3)cc(C)c2c1`, for which the “hERG current change (%, negative = inhibition) at 10uM” value is 10.4%. On to `COc1ccc(C(CNC(=O)c2cccc(Br)c2)N2CCCC2)cc1` (stereo not shown), for which the “hERG current change (%, negative = inhibition) at 10uM” value is -31.6%. `CC(C)CNC(=S)N1CCC(NC(=O)C23CC4CC(CC(C4)C2)C3)CC1`: the “hERG current change (%, negative = inhibition) at 10uM” value worked out at -7.73%.

Consider `CCOC(=O)c1c(C)sc(Sc2ccc(Cl)cc2[N+](=O)[O-])c1OC`, for which the “hERG current change (%, negative = inhibition) at 10uM” value turned out to be 11.3%.

Turning to `CC(C)c1ccc(S(=O)(=O)N2CCN(C(=O)n3ccnc3)CC2)cc1`, the “hERG current change (%, negative = inhibition) at 10uM” value was -35.8%. Turning to `C/C(=N\NC(=O)c1ccc(C)cc1C)c1ccc(-n2ccnc2)cc1`, the “hERG current change (%, negative = inhibition) at 10uM” value stood at -16.6%. Take `COc1cc(/C=N/NC(=O)[C@H](Cc2c[nH]c3ccccc23)NC(=O)OCC(C)C)cc([N+](=O)[O-])c1O`: the “hERG current change (%, negative = inhibition) at 10uM” value is on record as 10.3%. As to `N#C/C(=C/c1cc(Br)cs1)C(=O)NCC1CCCO1` (stereo not shown), the “hERG current change (%, negative = inhibition) at 10uM” value was -14.8%. Regarding `O=c1c2ccccc2nnn1-c1ccc(Br)cc1`, the “hERG current change (%, negative = inhibition) at 10uM” value is listed as 12%. Regarding `CN(C)CCCNC(=S)N(Cc1cccs1)Cc1cc2cc3c(cc2[nH]c1=O)OCCO3`, the “hERG current change (%, negative = inhibition) at 10uM” value was 6.79%.

As to `COc1ccccc1CN1CC(C(=O)N2CCOCC2)CCC1=O` (stereo not shown), the “hERG current change (%, negative = inhibition) at 10uM” value was found to be -14.6%. Turning to `Cc1ccccc1C(=O)N1CCN(CCNC(=O)C(=O)Nc2ccc(Br)cc2)CC1`, the “hERG current change (%, negative = inhibition) at 10uM” value is -68.8%.

As to `COc1cc(CNCc2ccccn2)ccc1OCc1ccc(Cl)c(Cl)c1.Cl`, the “hERG current change (%, negative = inhibition) at 10uM” value was -51.2%. As for `Cc1cc(CNC(=O)C2CCC(=O)N(CCc3ccc(Cl)cc3)C2)no1` (stereo not shown), the “hERG current change (%, negative = inhibition) at 10uM” value worked out at -39.7%. For `O=C(CN1N=C(c2ccccc2)CCC1=O)NCc1ccco1`, the “hERG current change (%, negative = inhibition) at 10uM” value is 0.243%.

On to `CCCCNC(=O)CNC(=O)c1nn(-c2ccc(OC)c(Cl)c2)c(=O)c2ccccc12`, for which the “hERG current change (%, negative = inhibition) at 10uM” value was 9.5%. As for `N/C(=N\OC(=O)CCCc1ccccc1)c1cccc([N+](=O)[O-])c1`, the figure is -3.9%; as for `O=C(COC(=O)CCc1ccc(S(=O)(=O)N2CCOCC2)cc1)NC1CCCCCC1`, -10.8%; as for `COC(=O)c1[nH]c2ccc(C)cc2c1NC(=O)CN1CCN(c2ccccc2)CC1`, -13.7%. For the compound `CCn1cc(C(=O)NCc2cccs2)c(=O)c2cc(S(=O)(=O)N3CCOCC3)ccc21`, the “hERG current change (%, negative = inhibition) at 10uM” value was -20.3%. On to `COc1ccc(-c2nc(CN3CCN(c4ncnc5ccccc45)CC3)c(C)o2)c(OC)c1`, for which the “hERG current change (%, negative = inhibition) at 10uM” value was -66.8%. As to `Cc1cc[n+](CC(=O)c2cccc([N+](=O)[O-])c2)c2ccccc12.[Br-]`, the “hERG current change (%, negative = inhibition) at 10uM” value is recorded as -58.8%. In the case of `CCc1cccc(C)c1NC(=S)N(CCCN1CCN(C)CC1)Cc1cccs1` it was -30.9%; in that of `CC(=O)Nc1ccc2c(c1)CCc1ccccc1-2`, 15.1%; in that of `N#C/C(=N\Nc1ccc(Br)cc1)C(=N)N1CCOCC1`, -68.9%. As for `CCCOc1ccc(C(=O)C(CN2CCCC2)c2ccccc2)cc1.Cl` (stereo not shown), the figure is -65.8%. In the case of `Cc1cc(NS(=O)(=O)c2ccc(NC(=O)c3ccc(Cl)cc3Cl)cc2)no1` it was 24.4%; in that of `Cc1ccc(-c2nnc(CCC(=O)NCC3C4CC5CC(C4)CC3C5)o2)s1` (stereo not shown), -6.1%; in that of `Cc1onc(C(=O)NCc2cccs2)c1[N+](=O)[O-]`, 9.7%. As to `COCCNC(=O)CSc1ccccc1C(=O)NC1CCCc2ccccc21` (stereo not shown), the “hERG current change (%, negative = inhibition) at 10uM” value is on record as 5.31%. As for `Cc1cc(C)c(C)c(OCC(O)CN2CCN(c3ccccn3)CC2)c1.Cl` (stereo not shown), the figure is -54.4%; as for `Brc1ccc2c(c1)C(c1cccs1)=NNC(c1cccnc1)=N2`, -14.5%. As for `O=C(CN1CCN(Cc2ccc3c(c2)OCO3)CC1)NCC(F)(F)F`, the figure is 5.34%; as for `Cc1cc(NCc2ccccn2)n2nc(C)c(-c3ccc(Cl)cc3)c2n1`, 14.2%; as for `CCN1CCN(S(=O)(=O)c2ccc(Cl)c(C(=O)N(C)Cc3cccc(OC)c3)c2)CC1`, -11.2%.

With `COCCNc1nc(-c2ccc(OC)cc2)c(-c2ccc(OC)cc2)s1`, the “hERG current change (%, negative = inhibition) at 10uM” value was determined as 15.3%.

For `CCCCCc1ccc(OCCC[n+]2ccccc2)c(CCCCC)c1.[Cl-]`, the “hERG current change (%, negative = inhibition) at 10uM” value was -75.7%.

For the compound `C(#Cc1ccccc1)C[N+]1(CC#Cc2ccccc2)CCCCC1.[Br-]`, the “hERG current change (%, negative = inhibition) at 10uM” value is on record as -55.8%.

As for `O=S(=O)(c1ccc(-c2csc(=Nc3ccccc3)n2CCCN2CCOCC2)cc1)N1CCOCC1`, the “hERG current change (%, negative = inhibition) at 10uM” value is -40.9%. In the case of `COc1ccc(OC)c(NC(=O)C2CCN(c3cc(-c4ccccc4)nc4ncnn34)CC2)c1` it was -10.8%. In the case of `COCCNC(=O)CN1C2CCC1CC(O)(c1cccnc1)C2` (stereo not shown) it was 0.682%. In the case of `Cc1ccc(N(CC(=O)NC2CCCCC2)C(=O)c2ccc(C)s2)cc1`, the “hERG current change (%, negative = inhibition) at 10uM” value is on record as -11.2%. Regarding `CCOc1ccccc1N1CC(C(=O)N2CCN(Cc3ccc(C#N)cc3)CC2)CC1=O` (stereo not shown), the “hERG current change (%, negative = inhibition) at 10uM” value is -67.3%. In the case of `CCCOc1ccc(N2C(=O)CC(NCC#N)C2=O)cc1` (stereo not shown) it was 2.57%; in that of `CCSc1nnc(CNC(=O)C23CC4CC(CC(C4)C2)C3)n1Cc1ccccc1`, -5.81%. Take `Cc1ccc(-c2cc(-c3ccc(C)cc3)[n+](-c3ccccc3)c(-c3ccc(C)cc3)c2)cc1.[O-][Cl+3]([O-])([O-])[O-]`: the “hERG current change (%, negative = inhibition) at 10uM” value was -80.2%. With `C=CCN1C(=O)/C(=C\c2ccc(Oc3nc(N4CCOCC4)nc(N4CCOCC4)n3)c(OC)c2)SC1=S`, the “hERG current change (%, negative = inhibition) at 10uM” value is reported as 15.9%. Consider `CCCCCc1ccc(OCCCC[n+]2ccccc2)c(CCCCC)c1.[Cl-]`, for which the “hERG current change (%, negative = inhibition) at 10uM” value was -66.4%. In the case of `O=C(Oc1ccc2c3c(c(=O)oc2c1)CCC3)c1ccco1` it was -1.09%.
